According to ChEMBL document CHEMBL1961873, “Compounds: GSK PKIS; Assays: Nanosyn kinase panel” (2012):

Biological target: Cyclin-dependent kinase 2 (Homo sapiens) (UniProt P24941)
Conditions: at 1 µM
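Note: mean inhibition of the CDK2–cyclin A kinase complex.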

| Structure (SMILES) | inhibition |
| --- | --- |
| COc1cc(/C=N/Nc2ncnc3[nH]ncc23)ccc1O | 28.3% |
| COc1cc(Nc2nccc(Nc3ccc4c(C)n[nH]c4c3)n2)cc(OC)c1OC | 3.22% |
| COc1cc2c(cc1Nc1nc(Nc3ccsc3C(N)=O)c3cc[nH]c3n1)N(C(=O)CN(C)C)CCC2(C)C | -0.79% |
| CCn1c(-c2nonc2N)nc2c(C#CC(C)(C)O)nc(OC[C@H](N)c3ccccc3)cc21 | 4.36% |
| COC(=O)Nc1nc2ccc(S(=O)(=O)c3ccc(NC(=O)Nc4cc(C(F)(F)F)ccc4F)cc3)cc2[nH]1 | 4.57% |
| N#Cc1c(NC(=O)c2ccc(F)cc2)sc2c1CCCC2 | -1.07% |
| CCn1c(-c2nonc2N)nc2c(C#CC(C)(C)O)ncc(OC3CCNCC3)c21 | 1.76% |
| CCn1c(-c2nonc2N)nc2cnc(Oc3cccc(NC(=O)c4ccc(N(C)C)cc4)c3)cc21 | 8.52% |
| Fc1cccc(COc2ccc(Nc3ncnc4sc(-c5ccco5)cc34)cc2Cl)c1 | 2.68% |
| O=S(=O)(CCNCc1ccc(-c2ccc3ncnc(Nc4ccc(OCc5cccc(F)c5)c(Cl)c4)c3c2)o1)c1ccccc1 | 2.63% |
| COc1cccc(-n2ncc3c(N/N=C/c4ccc(F)cc4)ncnc32)c1 | 48.5% |
| NC(=O)c1sc(-n2cnc3ccc(C(F)(F)F)cc32)cc1OCc1ccccc1Br | 1.52% |
| NS(=O)(=O)c1ccc(N/N=C2\C(=O)Nc3ccc4ncccc4c32)cc1 | 86.6% |
| c1ccc(-c2nc3n(c2-c2ccc4c(c2)OCO4)CCC3)nc1 | -5.6% |
| CCNC(=O)O[C@H]1CN[C@H](C#Cc2cc3ncnc(Nc4ccc(OCc5cccc(F)c5)c(Cl)c4)c3s2)C1 | -0.72% |
| COc1ccc(-c2cc(-c3c[nH]nc3-c3ccccn3)ccn2)cc1 | 7.74% |
| Nc1nc(-c2cccc(Cl)c2)c(-c2ccc3ncccc3n2)s1 | 0.95% |

| Structure (SMILES) | inhibition |
| --- | --- |
| Clc1ccc(-c2nn3ncccc3c2-c2ccnc(Nc3ccccc3)n2)cc1 | 3.91% |
| CCN1CCC(CC(=O)Nc2n[nH]c3nnc(-c4cccc(F)c4F)cc23)CC1 | 13.8% |
| CN1CCC(n2cnc(-c3ccc(F)cc3)c2-c2ccnc(N)n2)CC1 | 1.07% |
| CNC(=O)c1cncc(/C=C/c2ccccc2Cl)c1 | -0.73% |
| CC(C)COC(=O)c1ccc2c(c1)/C(=C/Nc1ccc(S(N)(=O)=O)cc1)C(=O)N2 | 86.6% |
| CCN(CC)S(=O)(=O)c1ccc(OC)c(Nc2ncc(-c3ccccc3)o2)c1 | 5.22% |
| COc1ccc(-c2oc3ncnc(N)c3c2-c2ccc(NC(=O)Nc3cc(C(F)(F)F)ccc3F)cc2)cc1 | 28.1% |
| COc1ccc(CNC(=O)c2ccc(-c3cc(-c4nnc(C)o4)ccc3C)cc2)cc1 | -1.7% |
| CC(C)(CO)CNC(=O)c1ccc2c(c1)/C(=N/Nc1ccc(S(N)(=O)=O)cc1)C(=O)N2 | 93.6% |
| Cc1cccc2c1NC(=O)/C2=N\Nc1ccc(S(N)(=O)=O)cc1 | 3.8% |
| Cc1ccc2c(-c3ccnc(Nc4ccccc4)n3)c(-c3ccc(F)cc3)nn2n1 | 0.79% |
| CNC(=O)c1cccc(C#Cc2cncnc2Nc2ccc(OCc3cccc(F)c3)c(Cl)c2)c1 | 6.57% |
| c1cc(-c2cnn3nc(N4CCOCC4)ccc23)nc(NC2CC2)n1 | 50.7% |
| FC(F)(F)c1cccc(-c2nn3ncccc3c2-c2ccnc(Nc3ccc4c(c3)OCCO4)n2)c1 | 0.77% |
| CC1=C(C(=O)Nc2cc(Cl)c3[nH]ncc3c2)C(c2ccc(C(F)(F)F)cc2)CC(=O)N1 (centres undefined) | 9.38% |
| COc1cc(N2CCN(C(C)C)CC2)ccc1Nc1nc(Nc2ccc(F)cc2C(N)=O)c2cc[nH]c2n1 | 0.03% |
| O=C(Nc1n[nH]c2cc(-c3ccc(F)cc3)ccc12)C1CC1 | 5.81% |
